# According to PubChem BioAssay:
# The source made the active and inactive calls. Rule as the data show it, unless noted: active = inhibition above about 80%; inactive = the rest.
# Experiments:
# [1] = growth inhibition, single agent or in combination, cell-based, chromothripsis tumors, cisplatin or BGB combos (AID 1671449); details: LFS_MB_P medulloblastoma cells;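 also: cells exposed for 96 hours; 0% = vehicle DMSO and 100% = killing by high DMSO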
# [2] = growth inhibition, single agent and combos, cell-based, chromothripsis tumors, cisplatin or BGB combos (AID 1671450); details: HDN33 neuroblastoma cells, stronger effect = higher value;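 also: cells exposed to compound for four days; 0% = vehicle DMSO and 100% = cell killing by high DMSO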
# [3] = growth inhibition, single agents and combos, ICB984, cell-based, cisplatin or BGB combos, synergistic combos for chromothripsis tumors (AID 1671451; call rule not given here;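 also: cells exposed for 96 hours before readout; 0% = vehicle DMSO and 100% = killing by high DMSO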); details: ICB984 medulloblastoma cells, drug combinations, stronger effect = higher value
# [4] = growth inhibition, single agents and combos, LFS_MB_1R, cell-based, cisplatin or BGB combos, synergistic combos for chromothripsis tumors (AID 1671452); details: LFS_MB_1R medulloblastoma cells, stronger effect = higher value;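 also: cells exposed for 96 hours before readout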
# [5] = growth inhibition, single agents and combos, HTB85, cell-based, BGB or cisplatin IC20 combos, synergistic combos for chromothripsis tumors (AID 1671453); details: HTB85 osteosarcoma cells, drug combinations, stronger effect = higher value;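 also: cells exposed for 96 hours before readout; 0% = vehicle DMSO and 100% = high DMSO killing control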
# [6] = growth inhibition, single agents and combos, CRL2098, cell-based, BGB or cisplatin IC20 combos, synergistic combos for chromothripsis tumors (AID 1671454); details: CRL2098 osteosarcoma cells, drug combinations, stronger effect = higher value;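 also: cells exposed for 96 h before readout; 0% = vehicle DMSO and 100% = killing by high DMSO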
# [7] = growth inhibition, single agents and combos, HD-MB03, cell-based, BGB or cisplatin IC20 combos, synergistic combos for chromothripsis tumors (AID 1671455; in the data active = inhibition above about 83%;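 also: 0% = vehicle DMSO and 100% = high DMSO as cytotoxic control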); details: HD-MB03 medulloblastoma cells, stronger effect = higher value
# [8] = growth inhibition, single agents and combos, UWB1.289, cell-based, BGB or cisplatin combos, synergistic combos for chromothripsis tumors (AID 1671456); details: UWB1.289 ovarian carcinoma cells, stronger effect = higher value;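 also: cells exposed to compound for four days; 0% = vehicle DMSO and 100% = killing by high DMSO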
# [9] = growth inhibition, single agents and combos, LFS_MB_2R, cell-based, cisplatin combos, synergistic combos for chromothripsis tumors (AID 1671457); details: LFS_MB_2R medulloblastoma cells, stronger effect = higher value;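 also: cells exposed to compound for four days before readout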
# [10] = growth inhibition, MDA-MB-436, cell-based, BGB or cisplatin combos, synergistic combos for chromothripsis tumors (AID 1671458; call rule not given here;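 also: cells exposed for 96 hours; 0% = vehicle DMSO and 100% = killing by high DMSO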); details: MDA-MB-436 breast carcinoma growth inhibition, drug combinations, stronger effect = higher value
# [11] = UWB1.289_BRCA1 ovarian cancer growth, cell-based, BGB or cisplatin combinations (AID 1671459); details: UWB1.289 BRCA1 ovarian carcinoma, drug combinations, stronger effect = higher value
# [12] = drug combination toxicity in non-malignant astrocytes – cell-based, BGB or cisplatin IC20 combos, cytotoxicity control for chromothriptic childhood tumor combination screen (AID 1671460); details: Human astrocytes, viability inhibition, drug combinations, at 0.5 µM, stronger effect = higher value;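 also: cells exposed to compounds for 96 hours before viability readout; 0% = vehicle and 100% = killing control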
# [13] = BT084 cell growth, single and combined drugs, ICGC_MB145, cisplatin and BGB IC40 combos (AID 1671461); details: BT084 medulloblastoma cells, drug combinations, stronger effect = higher value;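 also: cells exposed to drugs for 96 hours; 0% = vehicle DMSO and 100% = high DMSO full killing control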
# [14] = RCMB18 cell growth, single agent and combined, cisplatin and BGB IC40 combos (AID 1671462); details: RCMB18 medulloblastoma cells, stronger effect = higher value;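 also: cells exposed to compound for four days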
# [15] = CRL1545 cell growth, single agent and combined, cisplatin and BGB IC20 combos (AID 1671464); details: CRL1545 osteosarcoma cells, stronger effect = higher value;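 also: cells exposed to compound for 96 hours before readout; 0% = vehicle DMSO and 100% = high DMSO killing control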
# [16] = measured here: combination with BGB IC40, at 0.05 µM
# [17] = measured here: with BGB IC20 combination, at 0.5 µM
# [18] = measured here: with cisplatin IC20 combination, at 0.5 µM
# [19] = measured here: combination with cisplatin, at 0.5 µM
# [20] = measured here: combination with cisplatin, at 5 µM
structure (smiles),measurement,setting,value
COc1cccc2c1C(=O)c1c(O)c3c(c(O)c1C2=O)CC(O)(C(C)=O)CC3OC1CC(N)C(O)C(C)O1 (stereo not drawn),inhibition,"[1]; at 0.5 µM, stronger effect = higher value",-31.5% (inactive)
same,inhibition,"[1]; measured here: combination with BGB IC20, at 0.005 µM",15.7%
same,inhibition,"[1]; measured here: combination with BGB IC40, at 0.005 µM",-20.1%
same,inhibition,[1]; [16],0.2%
same,inhibition,"[1]; measured here: combination with cisplatin, at 0.5 µM, stronger effect = higher value",-39.6%
same,inhibition,"[1]; measured here: combination with cisplatin, at 5 µM, stronger effect = higher value",121%
same,inhibition,"[2]; BGB combo, at 5 µM",99.8%
same,inhibition,[2]; at 0.5 µM,99.4% (active)
same,inhibition,"[2]; cisplatin combo, at 5 µM",99.9%
same,inhibition,[2]; [17],98.9%
same,inhibition,[2]; [18],99.7%
same,inhibition,"[2]; single agent, at 5 µM",99.9%
same,inhibition,"[3]; BGB IC20 combo, at 0.005 µM",97.7%
same,inhibition,"[3]; BGB IC40 combo, at 0.005 µM",98%
same,inhibition,"[3]; BGB IC40 combo, at 0.05 µM",102%
same,inhibition,[3]; at 0.5 µM,-13% (inactive)
same,inhibition,"[3]; cisplatin combo, at 0.05 µM",102%
same,inhibition,"[3]; cisplatin combo, at 0.5 µM",-18.7%
same,inhibition,"[3]; cisplatin combo, at 5 µM",7.68%
same,inhibition,"[3]; measured here: 5 uM single agent, at 5 µM",8.05%
same,inhibition,[4]; at 0.5 µM,101% (active)
same,inhibition,[4]; [16],85%
same,inhibition,[4]; [19],101%
same,inhibition,[4]; [20],104%
same,inhibition,[5]; at 0.5 µM,99.2% (active)
same,inhibition,"[5]; measured here: with BGB IC20, at 0.5 µM",98.8%
same,inhibition,"[5]; measured here: with BGB IC20, at 5 µM",99.9%
same,inhibition,"[5]; measured here: with cisplatin IC20, at 0.5 µM",99.3%
same,inhibition,"[5]; measured here: with cisplatin IC20, at 5 µM",100%
same,inhibition,"[5]; single agent, at 5 µM",99.9%
same,inhibition,[6]; at 0.5 µM,99.4% (active)
same,inhibition,"[6]; measured here: combination with BGB at IC20, at 0.5 µM",98.9%
same,inhibition,"[6]; measured here: combination with cisplatin at IC20, at 0.5 µM",99.6%
same,inhibition,[7]; at 0.5 µM,97.2% (active)
same,inhibition,"[7]; measured here: combo with BGB at IC20, at 0.5 µM",95.8%
same,inhibition,"[7]; measured here: combo with cisplatin at IC20, at 0.5 µM",97.5%
same,inhibition,[8]; at 0.5 µM,72.4% (inactive)
same,inhibition,"[8]; measured here: inhibition with BGB combination, at 0.05 µM",38.4%
same,inhibition,"[8]; measured here: inhibition with cisplatin combination, at 0.05 µM",35.7%
same,inhibition,[9]; at 0.5 µM,86.9% (active)
same,inhibition,[9]; [19],95.6%
same,inhibition,[9]; [20],112%
same,inhibition,[10]; at 0.5 µM,87.4% (active)
same,inhibition,"[10]; measured here: BGB combination, at 0.5 µM",85.1%
same,inhibition,"[10]; measured here: BGB combination, at 5 µM",89.2%
same,inhibition,"[10]; measured here: cisplatin combination, at 0.5 µM",91.5%
same,inhibition,"[10]; measured here: cisplatin combination, at 5 µM",95.1%
same,inhibition,"[11]; BGB combination, concentration series, at 5 µM",104%
same,inhibition,[11]; at 0.5 µM,80.6% (active)
same,inhibition,"[11]; cisplatin combination, concentration series, at 5 µM",98.3%
same,inhibition,[12],93.3% (active)
same,inhibition,[12]; measured here: combo with BGB IC20,88.3%
same,inhibition,[12]; measured here: combo with cisplatin IC20,93.9%
same,inhibition,[13]; at 0.5 µM,40.4% (inactive)
same,inhibition,"[13]; cisplatin combination, at 0.5 µM",18.1%
same,inhibition,"[13]; cisplatin combination, at 5 µM",88%
same,inhibition,"[13]; measured here: BGB IC40 combination 0.05 uM, at 0.05 µM",-6.7%
same,inhibition,"[13]; single agent, at 5 µM",88.2%
same,inhibition,[14]; at 0.5 µM,79% (inactive)
same,inhibition,"[14]; cisplatin combo, at 5 µM",90.7%
same,inhibition,"[14]; measured here: BGB IC40 combination, at 0.05 µM",13.9%
same,inhibition,[14]; [19],77.7%
same,inhibition,"[14]; single agent, at 5 µM",94.7%
same,inhibition,[15]; at 0.5 µM,99.5% (active)
same,inhibition,[15]; [17],99.1%
same,inhibition,[15]; [18],99.7%
same,inhibition,"[15]; single agent, at 0.05 µM",98.4%
same,inhibition,"[15]; single agent, at 5 µM",100%
